# SMN2 splice enh: qHTS Assay for Enhancers of SMN2 Splice Variant Expression. HEK293 SMN2-luciferase splicing reporter, luminescence, 30-36 h. Potency, µM (series often up to 46.1 µM), without a hit: at the top dose activity change, positive = activation, hits mostly activators. actives 2.8% (n = 210,000). AID 1458, 2008; note: % of control where 0% means no effect; nearly all actives have a fitted effect of over 55% in size
#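 HEK293 cells carry an SMN2 minigene-luciferase reporter in which exon 7 inclusion puts luciferase in frame. Cells were seeded at 2000 cells/well, attached for 10-12 hours, then exposed to compounds for 30-36 hours at 37C before ONE-Glo luminescence.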
# FLuc counter: qHTS profiling assay for firefly luciferase inhibitor/activator using purifed enzyme and Km concentrations of substrates (counterscreen for miR-21 project); purified FLuc, Km substrates, luminescence inhibition; Potency, µM (top dose mostly 57.5 µM), for inactives: at the highest dose activity change, negative = inhibition, actives largely listed as inhibitors; actives 6.9% (n = 360,000); AID 588342, 2011;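 note: plate controls were vehicle for no effect and reference inhibitor for full effect; nearly all actives have a fitted effect of over 55% in size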
# Target sequence (P08659 whole entry, looked up): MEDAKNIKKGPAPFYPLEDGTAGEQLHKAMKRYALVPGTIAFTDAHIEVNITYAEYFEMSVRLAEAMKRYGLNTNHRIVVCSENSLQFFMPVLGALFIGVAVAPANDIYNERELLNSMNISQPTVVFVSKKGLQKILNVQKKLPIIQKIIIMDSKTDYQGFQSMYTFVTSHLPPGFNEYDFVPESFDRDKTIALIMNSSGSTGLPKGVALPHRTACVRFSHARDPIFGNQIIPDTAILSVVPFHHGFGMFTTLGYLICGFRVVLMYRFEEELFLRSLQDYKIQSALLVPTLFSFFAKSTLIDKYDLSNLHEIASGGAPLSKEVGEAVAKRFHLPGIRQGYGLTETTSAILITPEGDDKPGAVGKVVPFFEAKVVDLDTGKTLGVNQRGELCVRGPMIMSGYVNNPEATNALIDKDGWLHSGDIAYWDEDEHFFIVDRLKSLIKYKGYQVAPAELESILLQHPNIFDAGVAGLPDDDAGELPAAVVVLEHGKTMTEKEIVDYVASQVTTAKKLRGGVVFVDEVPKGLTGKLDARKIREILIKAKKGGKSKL
#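 Biochemical qHTS of compounds, final roughly 60 µM downward over six points, against 10 nM purified firefly luciferase using Km concentrations of substrates (10 uM D-luciferin, 10 uM ATP) in Tris acetate pH 7.5 buffer; luminescence output.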
# NPC1 prom act: qHTS Assay for NPC1 Promoter Activators. actives 2.4% (n = 320,000). Potency, µM (highest dose often 9.22 µM), for the others: at the highest dose activation, most hits filed as activators. Huh7 NPC1 promoter luciferase reporter, 24 h. AID 485313, 2010; note: % of control where 0% means no effect; nearly all actives have a fitted effect of over 60% in size
#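 Huh7 reporter cells (NPC1 promoter driving luciferase) are dosed with compound for 24 h at 37 °C, 5% CO2; luciferase detection reagent is then added and luminescence measured after 10 min at ambient temperature.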
# Rab9 promoter act: qHTS Assay for Rab9 Promoter Activators; Huh7 Rab9 promoter-luciferase reporter, luminescence, 24 h; Potency, µM (series often up to 9.22 µM), without a hit: at the top dose activation, negative = inhibition, hits mostly activators; actives 2.8% (n = 320,000); note: % of control where 0% means no effect; nearly all actives have a fitted effect of over 60% in size
#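 Using Huh7 cells stably transfected with Rab9 promoter–luciferase, compounds were incubated 24 h at 37 °C, 5% CO2; luciferase luminescence was read 10 min after reagent addition.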
# ELG1 genotoxic: qHTS screen for small molecules that induce genotoxicity in human embryonic kidney (HEK293T) cells expressing luciferase-tagged ELG1; HEK293T ELG1-luciferase reporter, luminescence, 16 h; Potency, µM (top dose mostly 46 µM), for inactives: at the top dose activity change, positive = activation, actives largely listed as activators; actives 1.3% (n = 330,000); note: % of control where 0% means no effect; nearly all actives have a fitted effect of over 60% in size
#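 ELG1-luciferase HEK293T cells, 2,000/well; compound pinned in; 16 hr, 37 °C, 5% CO2; ONE-Glo, 30 min RT; luminescence on CCD imager.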
# uPA generation: qHTS for Inhibitors of Cell Surface uPA Generation | cell surface uPA generation assay, qHTS | Potency, µM (series often up to 38.3 µM), for the others: at the top dose activity change, negative = inhibition, most hits filed as inhibitors | actives 0.31% (n = 330,000) | AID 540303, 2011; active = well fitted inhibition curve with a large enough effect; inconclusive = small, poorly fitted or top-dose-only effect; inactive = no such curve, though single readings can be large or run the other way; tested in mouse RAW 264.7 cells; note: % is set by controls: 0 for no effect and ±100 for the full control effect; nearly all actives have a fitted effect of over 55% in size
# * hit, by the source's call; ? = inconclusive; nt = no result given; [ ] = remark or other dose. Only some compounds are listed: those with a hit (about 7.3% of all), similar ones and a draw of the others. Unless noted, calls come from the whole dose curve; as a rule, active = well fitted curve in the direction sought with a large enough effect; inconclusive = small, poorly fitted or top-dose-only effect, or another doubt; inactive = no such curve, though single readings can be large; an effect the other way counts as inactive or inconclusive. Potency is the fitted concentration of half-maximal effect.
SMILES,SMN2 splice enh,FLuc counter,NPC1 prom act,Rab9 promoter act,ELG1 genotoxic,uPA generation
CSCC(=O)N1CCc2ccc(NC(=O)c3ccccc3Cl)cc2C1,nt,16.9µM*,?,?,?,-8.7%
COc1cccc(NC(=O)c2cccc(C)c2[N+](=O)[O-])c1,?,19µM*,9.9%,?,?,-1.8%
Cc1cc(C)cc(OCCSc2nc3ccc(NC(=O)c4cccs4)cc3s2)c1,nt,-4.7%,nt,nt,nt,nt
CNc1nnc(SCC(=O)c2cc(C)n(C3CC3)c2C)s1,nt,nt,?,3.55µM*,?,5.0%
CCCCN=Cc1sc2ccc(OCC)cc2c1O,15.6%,21.3µM*,17.4%,24.1%,14.3%,-2.8%
CC(C)Sc1nc(N)c2c3c(sc2n1)CN(C)CC3,11.2µM*,23.9µM*,?,?,?,-1.5%
O=C(Nc1ccc(O)c(C(=O)O)c1)Oc1ccccc1,nt,13.5µM*,0.9%,12.0%,2.9%,-12.5%
COc1ccccc1NC(=O)Nc1nc(CC(=O)Nc2ccc(N(C)C)cc2)cs1,nt,21.3µM*,0.5%,-2.0%,?,-0.8%
CCOc1ccccc1C1CC(=O)Nc2c1c(=O)n(C)c1ncnn21 (stereo not drawn),1.4%,-6.3%,nt,nt,nt,nt
O=C(Nc1nc2ccsc2c(=O)s1)c1ccc(F)cc1,nt,0.536µM*,0.398µM*,0.282µM*,?,6.2%
CCC(=O)C1CCCN(C(=O)c2ccc3nc(-c4cccc(OC)c4)oc3c2)C1 (stereo not drawn),nt,8.49µM*,1.41µM*,1.58µM*,?,-13.1%
CN1CCN(c2ccc(NC(=O)c3ccc(Br)o3)cc2)CC1,nt,12µM*,1.58µM*,?,16.4µM*,-13.6%
Cc1cccc(C)c1NC(=O)C(NS(=O)(=O)c1ccc2c(c1)CCC(=O)N2)c1ccccc1 (stereo not drawn),-0.8%,5.7%,nt,nt,nt,nt
CNS(=O)(=O)c1ccc(NC(=O)c2ccc(Cl)cc2Cl)cc1,-9.4%,-12.8%,-3.7%,2.6%,-0.4%,-0.4%
COc1ccc(/C=C/C(=O)c2ccc(O)cc2O)cc1OC,-88.6%,nt,nt,nt,nt,nt
CS(=O)(=O)N1CCC2(CCN(Cc3ccncc3)CC2)CC1,-6.2%,nt,nt,nt,nt,nt
O=C(COc1ccc(Cl)cc1)Nc1cccc(-c2ccc(N3CCOCC3)nn2)c1,nt,1.35µM*,3.16µM*,1.58µM*,2.06µM*,-10.9%
O=C(Nc1nccs1)c1ccc(N2CCOCC2)c([N+](=O)[O-])c1,nt,12µM*,1.78µM*,2.24µM*,?,-13.5%
COC(=O)c1sc2nc(C)cc(C)c2c1N,nt,?,-0.2%,16.5%,7.4%,0.9%
Cc1sc2nc(-c3cccnc3)nc(Cl)c2c1-c1ccccc1,?,16.9µM*,?,17.1%,11.4%,-13.7%
CCOc1ccc(C(=O)/C=C/c2cn(CN3CCN(C)CC3)c3ccccc23)cc1,17.2%,16.9µM*,16.4%,17.8%,6.8%,-0.1%
COc1ccc(C(=O)C[n+]2ccc3ccccc3c2C)cc1,nt,-16.9%,?,1µM*,1.2%,-0.6%
COC(=O)c1ccc2c(c1)SC1=C(CCCC1=O)N2,-18.1%,19µM*,20.2%,-2.0%[1.84 µM],20.6µM*,-7.6%
Cc1ccc(NC(=S)N2CCc3[nH]c4ccccc4c3C2)cc1,nt,-18.6%,0.7%,0.2%,0.1%,-10.8%
O=C(CN1C(=O)COc2ccc(S(=O)(=O)N3CCOCC3)cc21)NCc1ccccn1,nt,-0.1%,2.8%,0.0%,-0.3%,3.1%
SMILES,SMN2 splice enh,FLuc counter,NPC1 prom act,Rab9 promoter act,ELG1 genotoxic,uPA generation
C/C(=N\NC(=O)c1ccc2c(c1)OCO2)c1cccnc1,nt,?,?,3.55µM*,?,?
O=C(Cn1c(=O)n(-c2cccc(Cl)c2)c(=O)c2sc3ccccc3c21)N1CCCC1,8.2%,-4.6%,nt,nt,nt,nt
CCCCCCN1C=CC(=C/C=C(\C#N)C(=O)OCC)C=C1,-6.8%,9.0%,-1.1%,-5.1%,-7.4%,-5.4%
c1cncc(Nc2nc(-c3cccs3)cs2)c1,11.2µM*,19µM*,?,3.16µM*,9.2µM*,nt
CCOc1cc(/C=N/NC(=O)c2cccnc2)ccc1O,nt,-1.5%,-4.7%,-5.6%,-0.7%,1.1%
O=C(NC1CCCC1)c1ccc(CSc2nc3cccnc3n2Cc2ccccc2)cc1,nt,-14.7%,nt,nt,nt,nt
CC(C)NC(=O)C1CCC(Cn2c(=O)c3sccc3n(CC(=O)Nc3ccccc3)c2=O)CC1 (stereo not drawn),nt,0.1%,nt,nt,nt,nt
COC(=O)c1ccccc1NC(=O)CCCn1c(=O)c2cccn2c2cccnc21,nt,-9.7%,nt,nt,nt,nt
O=C(Nc1cccc(O)c1)c1cccc(S(=O)(=O)N2CCCCCC2)c1,nt,?,2.7%,-5.3%,7.2%,-0.7%
CC(=O)c1cccc(NC(=O)NNC(=O)c2ccc3ccccc3c2)c1,nt,5.1%,0.5%,6.9%,-3.0%,10.8%
CCOC(=O)c1cccc(COC(=O)c2cccc(-c3nnc(-c4ccccc4)o3)c2)c1,3.55µM*,10.7µM*,2µM*,1.26µM*,?,7.3%
O=C(NCCN1CCCCC1)c1ccc(Cn2c(SCc3ccc(F)cc3)nc3cccnc32)cc1,-6.9%,8.49µM*,nt,nt,nt,nt
COc1ccc(NC(=O)c2oc3ccccc3c2NC(=O)c2ccc3c(c2)OCO3)cc1,23.5%,9.53µM*,12.0%,16.3%,1.5%,nt
Cc1c(C(=O)N(C)c2ccccc2)sc2nc(-c3ccc(F)cc3)cn12,nt,16.9µM*,nt,nt,nt,nt
CCC(=O)N1c2ccccc2CC1C(=O)NCc1ccc(CC)cc1 (stereo not drawn),nt,3.3%,nt,nt,nt,nt
Clc1ccc2nc(-c3ccc(Br)s3)cn2c1,0.708µM*,0.338µM*,19.0%,?,0.411µM*,nt
COc1ccc(CCN(C)C(=O)c2ccc(COc3ccccc3)o2)cc1OC,nt,2.9%,-2.5%,11.5%,0.3%,-7.5%
O=C(OCC(=O)N1CCCCCC1)c1ccccc1Br,nt,5.36µM*,2.24µM*,1.78µM*,?,-20.0%
COc1cccc(Sc2nc(-c3ccccc3)ncc2S(C)(=O)=O)c1,nt,16.9µM*,-4.0%,-2.3%,1.0%,0.0%
COc1ccc(C(=O)C2CCCN(C(=O)CCc3ccccn3)C2)c(C)c1 (stereo not drawn),nt,2.2%,-7.5%,2.9%,-3.1%,?
Cc1cccc(CNC(=O)c2ccc(Cn3c(SCc4cccc(F)c4)nc4cccnc43)cc2)c1,nt,-8.1%,nt,nt,nt,nt
Cc1ccccc1C(=O)N1CC(=O)Nc2ccc(Cl)cc2C1c1ccccc1 (stereo not drawn),4.9%,1.9%,nt,nt,nt,nt

# Screening results as filed in PubChem.
